The supplement of paper PMC3334620
Whole data set: some 33,000 sequences, median “E-score (-0.5 to 0.5)” near -0.054, cut for the highest 2% near 0.35. The list comes from a sample in which the highest values are over-represented; it also holds similar and randomly drawn sequences.

What follows are sequences tested against T1, Stb5 (UniProt P38699) (assay: PBM E-score (8-mer binding enrichment) (E-score (-0.5 to 0.5)); higher = stronger / more preferred TF binding). Conditions: protein concentration: 200 nM; construct: GST-full length.
T1 sequence: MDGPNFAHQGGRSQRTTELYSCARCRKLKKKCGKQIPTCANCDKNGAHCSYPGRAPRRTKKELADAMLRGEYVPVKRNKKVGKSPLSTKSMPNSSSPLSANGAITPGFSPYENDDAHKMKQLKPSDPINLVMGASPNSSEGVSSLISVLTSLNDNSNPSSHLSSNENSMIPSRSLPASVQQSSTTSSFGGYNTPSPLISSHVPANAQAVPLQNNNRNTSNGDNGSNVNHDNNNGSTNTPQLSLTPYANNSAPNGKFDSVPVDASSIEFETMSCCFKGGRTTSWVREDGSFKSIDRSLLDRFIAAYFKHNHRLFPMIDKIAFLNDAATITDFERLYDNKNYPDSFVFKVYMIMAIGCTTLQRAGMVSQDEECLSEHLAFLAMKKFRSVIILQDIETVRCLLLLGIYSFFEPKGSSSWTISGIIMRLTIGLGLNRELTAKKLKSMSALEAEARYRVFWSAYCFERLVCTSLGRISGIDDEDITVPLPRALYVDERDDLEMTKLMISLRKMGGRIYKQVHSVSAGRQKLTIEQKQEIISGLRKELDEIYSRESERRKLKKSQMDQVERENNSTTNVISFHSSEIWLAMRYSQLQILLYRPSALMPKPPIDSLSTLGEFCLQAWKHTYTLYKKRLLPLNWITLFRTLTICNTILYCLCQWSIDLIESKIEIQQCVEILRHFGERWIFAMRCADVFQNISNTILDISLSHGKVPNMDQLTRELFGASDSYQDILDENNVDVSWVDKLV
Experimental: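 Universal 'all 10-mer' protein binding microarrays (Agilent AMADID 015681) probed with GST-tagged S. cerevisiae TFs (full-length or DBD) made by in vitro transcription/translation (PURExpress), about 100-200 nM. Bound TF was detected with fluorescent anti-GST. Each ungapped 8-mer (which stands for itself and its reverse complement) is scored by the PBM enrichment score (E-score), a modified Wilcoxon-Mann-Whitney statistic from -0.5 to +0.5, computed with the Universal PBM Analysis Suite. Scale: above 0.35 generally sequence-specific binding.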
AAATGTTC was tested, and the “PBM E-score” value was -0.138.
In the case of ACCCGGGG, the “PBM E-score” value is reported as 0.185.
With CCCCCAAG the “PBM E-score” value was -0.233.
With AGCTAAAT the “PBM E-score” value was 0.088.
For AACCTAGC, the “PBM E-score” value was -0.17.
In the case of ACGCCGGC, the “PBM E-score” value is reported as 0.389.
In the case of GGGCTATA, the “PBM E-score” value is reported as 0.0715.
In the case of CGGTGCGA, the “PBM E-score” value is reported as 0.384.
For GGGTCGTA, the “PBM E-score” value was 0.00669.
With ACTGGCGC the “PBM E-score” value was -0.0545.
In the case of CGCCCCGA, the “PBM E-score” value is reported as 0.328.
AAACCCCC was tested, and the “PBM E-score” value was 0.263.
With CATAAAGC the “PBM E-score” value was -0.0703.
CGAAAGAG was tested, and the “PBM E-score” value was -0.0144.
CATGCCGC was tested, and the “PBM E-score” value was 0.312.
AAGGTCCA was tested, and the “PBM E-score” value was -0.171.
ACCCCCGG was tested, and the “PBM E-score” value was 0.336.
AGGGGCGC was tested, and the “PBM E-score” value was -0.0545.
With AAGGGGAA the “PBM E-score” value was -0.188.
For ATCCGACA, the “PBM E-score” value was 0.283.
AGTCGGAG was tested, and the “PBM E-score” value was 0.302.
For TTCACAAA, the “PBM E-score” value was -0.00748.
With ATCTCTCC the “PBM E-score” value was 0.216.
With CCCTGGAG the “PBM E-score” value was -0.234.
CTTACCGA was tested, and the “PBM E-score” value was 0.0867.
AAACCTTT was tested, and the “PBM E-score” value was 0.0851.
With CTGGGGCC the “PBM E-score” value was -0.0638.
With AACCCGCG the “PBM E-score” value was 0.231.
ACCTGACA was tested, and the “PBM E-score” value was -0.145.
With AGTCCGTA the “PBM E-score” value was 0.284.
With GAACTGCC the “PBM E-score” value was -0.118.
With AGAGGCGG the “PBM E-score” value was 0.253.
In the case of CCCCGCTA, the “PBM E-score” value is reported as 0.399.
For AATGAATA, the “PBM E-score” value was 0.0406.
In the case of ACGGAGAA, the “PBM E-score” value is reported as 0.188.
In the case of CTAACGCC, the “PBM E-score” value is reported as 0.316.
AACACTGT was tested, and the “PBM E-score” value was -0.22.
With CGCAGACA the “PBM E-score” value was -0.0673.
For GCCCCCCC, the “PBM E-score” value was -0.161.
In the case of CGACGGAC, the “PBM E-score” value is reported as 0.368.
With CTCGGTGA the “PBM E-score” value was 0.244.
In the case of GGGTCATA, the “PBM E-score” value is reported as -0.00196.
CCCGACGA was tested, and the “PBM E-score” value was 0.31.
For ATGCCGCG, the “PBM E-score” value was 0.319.
For CGGCGGAG, the “PBM E-score” value was 0.347.
In the case of AGCCGCTA, the “PBM E-score” value is reported as 0.173.
In the case of TCCCCGAA, the “PBM E-score” value is reported as 0.266.
In the case of GCACCGTA, the “PBM E-score” value is reported as 0.248.
ATCCGCCA was tested, and the “PBM E-score” value was 0.18.
In the case of ACTCCGCT, the “PBM E-score” value is reported as 0.392.
In the case of ATAAGCCC, the “PBM E-score” value is reported as 0.406.
With AGTCGAAT the “PBM E-score” value was -0.199.
For GGCGGACC, the “PBM E-score” value was 0.412.
With AGAAAACA the “PBM E-score” value was -0.128.
In the case of ATCGGTCA, the “PBM E-score” value is reported as 0.208.
For AGTCAAGC, the “PBM E-score” value was -0.3.
In the case of AGGTCCGG, the “PBM E-score” value is reported as 0.382.
For CTTGGCAC, the “PBM E-score” value was -0.106.
For CGGACTTC, the “PBM E-score” value was 0.374.
For CCTCCAAC, the “PBM E-score” value was -0.199.
For ATCGGCGC, the “PBM E-score” value was 0.291.
For AATGGCAT, the “PBM E-score” value was 0.0389.
In the case of CACGCCGG, the “PBM E-score” value is reported as 0.268.
In the case of ACTGGCCG, the “PBM E-score” value is reported as -0.0443.
For AGTAGTTG, the “PBM E-score” value was -0.0997.
In the case of CCCTCAAC, the “PBM E-score” value is reported as -0.125.
With AACCGCCC the “PBM E-score” value was 0.107.
In the case of CCCGGTGA, the “PBM E-score” value is reported as 0.261.
With AAATCCGG the “PBM E-score” value was 0.376.
ACAGACCC was tested, and the “PBM E-score” value was -0.00703.
TATGTGAA was tested, and the “PBM E-score” value was -0.344.
With GCCAAGGA the “PBM E-score” value was -0.0748.
With GCTCGGCA the “PBM E-score” value was 0.122.
For CCCGCGGG, the “PBM E-score” value was 0.361.
For AAGTCCGG, the “PBM E-score” value was 0.43.
For GAGTCCGC, the “PBM E-score” value was 0.371.
ACGGTGCC was tested, and the “PBM E-score” value was 0.372.
In the case of GAACCGAC, the “PBM E-score” value is reported as 0.225.
AGGAGTCA was tested, and the “PBM E-score” value was -0.194.
With GGTGCTCA the “PBM E-score” value was 0.0877.
For AGGTTATA, the “PBM E-score” value was -0.0254.
With AGCGGATA the “PBM E-score” value was 0.286.
With ATCCGTTA the “PBM E-score” value was 0.197.
For CCTCCTAG, the “PBM E-score” value was -0.267.
AACACCAT was tested, and the “PBM E-score” value was 0.0943.
For ACCGACAT, the “PBM E-score” value was 0.322.
In the case of ACGGCAAT, the “PBM E-score” value is reported as 0.377.
With ACTCCATG the “PBM E-score” value was -0.0336.
TACGGGCA was tested, and the “PBM E-score” value was 0.143.
With AGACCCGC the “PBM E-score” value was 0.36.
With CCATGGCA the “PBM E-score” value was -0.0516.
For CGATAACC, the “PBM E-score” value was 0.16.
ACTGTGCT was tested, and the “PBM E-score” value was -0.241.
With AGGACCGA the “PBM E-score” value was 0.33.
